# Calls of active or inactive are those of the source.
# Columns and labels:
# [1] = tested on: Human papillomavirus type 1a protein E7 (residues 44-93); assay: HPV1a E7 fragment binders on microarrays, primary screen, biochemical, small-molecule microarray, residues 44-93, 635 nm fluorescence (AID 1108); conditions: small-molecule microarray binding, fluorescence 635 nm; higher = more signal;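 note: E7 fragment applied at 1 µg/mL in TBST for 1 h at 4 C; score combines spot fluorescence with its signal to noise ratio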
# [2] = modulators of HCV replicon luciferase signal, primary screen, HCV replication inhibitor project, Huh7 cells, luciferase reporter (AID 1109); conditions: 48 h, higher = more signal;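 note: huh7 hepatoma cells harbouring a luciferase neomycin HCV replicon reporter; luciferase luminescence as measure of HCV replicon replication; test concentration not given here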
# [3] = biological target: Left-right determination factor 2 (Homo sapiens) (UniProt O00292); assay: LEFTY2 binders on small-molecule microarrays, primary screen, biochemical, small-molecule microarray, 635 nm fluorescence scan (AID 1110); conditions: LEFTY2 binding, higher = more signal
# Chain of Left-right determination factor 2 (Homo sapiens) (O00292 whole entry, looked up): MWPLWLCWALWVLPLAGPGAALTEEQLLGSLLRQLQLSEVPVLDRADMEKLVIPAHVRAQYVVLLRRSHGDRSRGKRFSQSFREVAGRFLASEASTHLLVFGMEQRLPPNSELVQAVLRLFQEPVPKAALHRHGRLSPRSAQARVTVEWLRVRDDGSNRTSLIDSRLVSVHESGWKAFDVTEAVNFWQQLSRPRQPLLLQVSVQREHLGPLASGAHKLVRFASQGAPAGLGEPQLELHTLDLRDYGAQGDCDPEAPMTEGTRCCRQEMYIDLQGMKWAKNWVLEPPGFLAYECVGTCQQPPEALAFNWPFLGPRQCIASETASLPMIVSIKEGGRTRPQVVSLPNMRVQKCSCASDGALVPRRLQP
# [4] = biological target: Calmodulin-1 (Homo sapiens) (UniProt P0DP23); assay: CALM1 binders on microarrays, EGTA buffer, profiling panel, biochemical, small-molecule microarray, Cy5-labelled CALM1 (AID 1111); conditions: Cy5-CALM1 binding fluorescence, higher = more signal;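 note: labelled calmodulin applied in Tris saline Tween buffer holding calcium plus EGTA and DTT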
# [5] = biological target: Calmodulin-1 (Homo sapiens) (UniProt P0DP23); assay: calcium-bound CALM1 binders on microarrays, profiling panel, artefact control for SMM control-protein annotation, biochemical, small-molecule microarray, Cy5-labelled CALM1, plus calcium (AID 1112); conditions: Cy5-CALM1 binding fluorescence, higher = more signal;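 note: score merges spot fluorescence with signal to noise from triplicate slides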
# [6] = small-molecule microarray binders of probe aWnt5a, primary screen, biochemical, biotinylated probe, 635/667 nm fluorescence (AID 1113); conditions: higher = more signal;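 note: score merges 667 nm fluorescence intensity with signal-to-noise per printed feature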
# [7] = small-molecule microarray binders of probe aShh, primary screen, biochemical, biotinylated probe, 635/667 nm fluorescence (AID 1114); conditions: higher = more signal;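 note: probe is biotin-labelled aShh protein from a stem cell growth factor screen; measures binding of labelled protein to compounds printed on the slide; score merges feature fluorescence at 667 nm with signal-to-noise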
# [8] = small-molecule microarray binders of probe aNog, primary screen, biochemical, biotinylated probe, 635/667 nm fluorescence (AID 1115); conditions: higher = more signal;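 note: probe is biotinylated aNog protein used at 0.15 µg/mL for 1 h at 4 C; z-score combines 667 nm fluorescence of each spot with its signal to noise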
# [9] = biological target: Torsin-1A-interacting protein 1 (Homo sapiens) (UniProt Q5JTV8); assay: LAP1 binders from COS7 cell lysate, primary screen, small-molecule microarray, 635/667 nm fluorescence (AID 1116); conditions: COS7-hLAP1 lysate binding, 635 nm fluorescence, higher = more signal
# Chain of Torsin-1A-interacting protein 1 (Homo sapiens) (Q5JTV8 whole entry, looked up): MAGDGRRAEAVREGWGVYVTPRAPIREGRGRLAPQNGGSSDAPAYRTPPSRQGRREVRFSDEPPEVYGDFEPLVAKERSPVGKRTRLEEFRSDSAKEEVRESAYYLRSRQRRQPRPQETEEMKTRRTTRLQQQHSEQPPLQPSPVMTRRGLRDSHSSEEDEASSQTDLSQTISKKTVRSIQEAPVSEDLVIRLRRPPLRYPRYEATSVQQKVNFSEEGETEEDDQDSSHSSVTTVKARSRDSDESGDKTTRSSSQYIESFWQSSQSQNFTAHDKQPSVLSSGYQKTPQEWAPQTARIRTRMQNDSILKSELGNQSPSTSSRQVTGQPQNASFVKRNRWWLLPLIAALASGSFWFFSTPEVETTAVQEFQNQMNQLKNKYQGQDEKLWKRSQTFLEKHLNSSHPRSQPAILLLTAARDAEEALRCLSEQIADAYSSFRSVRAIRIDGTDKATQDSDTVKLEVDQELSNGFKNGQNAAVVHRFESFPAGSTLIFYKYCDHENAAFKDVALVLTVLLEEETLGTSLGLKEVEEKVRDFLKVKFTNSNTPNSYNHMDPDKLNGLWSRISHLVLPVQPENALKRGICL
# [10] = biological target: Alpha-bungarotoxin (Bungarus multicinctus) (UniProt P60615); assay: alpha-bungarotoxin binders on microarray, profiling panel, artefact control for SMM control protein annotation, biochemical, small-molecule microarray, Alexa647 label, 635/667 nm fluorescence (AID 1117); conditions: alpha-BTX-A647 binding fluorescence, higher = more signal
# Chain of Alpha-bungarotoxin (Bungarus multicinctus) (P60615 whole entry, looked up): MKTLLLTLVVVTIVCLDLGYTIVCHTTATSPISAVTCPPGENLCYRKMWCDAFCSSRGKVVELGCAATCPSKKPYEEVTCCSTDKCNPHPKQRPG
# Albumin (Bos taurus) = Albumin (Bos taurus) (UniProt P02769); assay: bovine serum albumin binders on microarray, profiling panel, artefact control for SMM control protein annotation, biochemical, small-molecule microarray, Alexa647 label, 635/667 nm fluorescence (AID 1118); conditions: BSA-A647 binding, fluorescence 635 nm, higher = more signal;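 note: score merges 667 nm emission intensity and signal-to-noise per printed compound spot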
# Chain of Albumin (Bos taurus) (P02769 whole entry, looked up): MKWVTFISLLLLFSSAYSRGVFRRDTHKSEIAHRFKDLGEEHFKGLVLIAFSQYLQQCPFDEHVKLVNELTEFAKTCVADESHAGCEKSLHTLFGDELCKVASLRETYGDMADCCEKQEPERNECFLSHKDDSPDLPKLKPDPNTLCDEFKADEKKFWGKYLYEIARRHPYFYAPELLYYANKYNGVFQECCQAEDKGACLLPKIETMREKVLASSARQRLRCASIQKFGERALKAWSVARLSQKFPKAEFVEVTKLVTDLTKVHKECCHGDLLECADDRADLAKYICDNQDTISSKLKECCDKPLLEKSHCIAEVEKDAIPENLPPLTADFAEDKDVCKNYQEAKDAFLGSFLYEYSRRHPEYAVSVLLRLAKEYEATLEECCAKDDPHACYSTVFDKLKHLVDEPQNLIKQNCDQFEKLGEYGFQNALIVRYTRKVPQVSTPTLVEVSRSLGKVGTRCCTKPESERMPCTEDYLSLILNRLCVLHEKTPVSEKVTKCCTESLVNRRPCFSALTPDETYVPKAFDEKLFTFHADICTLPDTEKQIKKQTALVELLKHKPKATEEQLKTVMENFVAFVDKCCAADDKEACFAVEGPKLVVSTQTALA
# [11] = small-molecule microarray binders of probe aXIP, primary screen, biochemical, NeuroSMM set, 635/667 nm fluorescence (AID 1119); conditions: higher = more signal, called active from +8 up or from −8 down;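 note: probe is the protein aXip251-270 applied at 1 µg/mL to compound-printed slides; binding of probe to printed compounds measured as 667 nm fluorescence plus signal to noise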
# [12] = small-molecule binders of probe aNOTCH3, primary screen, biochemical, small-molecule microarray, 635/667 nm fluorescence (AID 1120); conditions: higher = more signal;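 note: probe is a biotin-tagged antibody raised against NOTCH3 rather than NOTCH3 protein; score merges spot fluorescence near 667 nm with spot signal to noise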
# [13] = small-molecule binders of probe aNOTCH2, primary screen, biochemical, small-molecule microarray, 635/667 nm fluorescence (AID 1121); conditions: higher = more signal;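 note: score merges feature fluorescence read at 667 nm with its signal to noise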
# [14] = biological target: Carbonic anhydrase 2 (Homo sapiens) (UniProt P00918); assay: CAII small-molecule binders, profiling panel, biochemical, small-molecule microarray, Alexa647-labelled CAII (AID 1122); conditions: CAII-A647 binding fluorescence, higher = more signal
# [15] = COS7 lysate on small-molecule microarray, probe aHis, 635 nm (AID 1123); conditions: COS7 cell lysate, fluorescence, higher = more signal;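 note: z-score combines 667nm fluorescence intensity with signal-to-noise per printed compound spot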
# [16] = compound binding in COS7 lysate, probe aLAP1, primary screen, cell lysate, small-molecule microarray (AID 1124); conditions: probe aLAP1, fluorescence, higher = more signal;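 note: lysate comes from COS7 cells expressing LAP1 and is applied at 0.3 µg/mL; score merges spot fluorescence near 667 nm with signal-to-noise over triplicate slides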
# Sam68 (KHDRBS1) = assay: Sam68 small-molecule binders, primary screen, biochemical, small-molecule microarray, 635 nm fluorescence (AID 1125); conditions: small-molecule microarray binding, higher = more signal;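 note: score merges 667 nm channel intensity with signal to noise over triplicate slides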
# [17] = tested on: Chordin-like protein 2 (CHRDL2); assay: CHRDL2 small-molecule binders, primary screen, biochemical, small-molecule microarray, 635 nm fluorescence (AID 1126); conditions: small-molecule microarray binding, fluorescence 635 nm; higher = more signal;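 note: printed compound slides probed with Chrdl2 protein at 4 µg/mL for 1 h at 4 C; score merges 667 nm emission intensity with signal to noise over three replicate slides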
# [18] = biological target: Concanavalin-A (Canavalia ensiformis) (UniProt P02866); assay: ConA small-molecule binders, primary screen, artefact control for SMM control protein annotation, biochemical, small-molecule microarray, Alexa647 label, 635 nm (AID 1127); conditions: ConA-A647 binding fluorescence, higher = more signal;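 note: z combines 667 nm emission intensity with signal-to-noise across three replicate slides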
# Chain of Concanavalin-A (Canavalia ensiformis) (P02866 whole entry, looked up): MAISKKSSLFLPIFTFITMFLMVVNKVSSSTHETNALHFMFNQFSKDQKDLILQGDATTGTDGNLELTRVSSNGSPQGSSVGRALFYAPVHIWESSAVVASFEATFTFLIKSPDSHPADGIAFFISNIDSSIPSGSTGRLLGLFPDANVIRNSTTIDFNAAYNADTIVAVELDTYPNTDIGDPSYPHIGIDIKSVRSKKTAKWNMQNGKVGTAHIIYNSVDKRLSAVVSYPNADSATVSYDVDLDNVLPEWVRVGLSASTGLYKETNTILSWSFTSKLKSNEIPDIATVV
Compound,composite z-score [1],z-score [2],composite z-score [3],composite z-score [4],composite z-score [5],composite z-score [6],composite z-score [7],composite z-score [8],composite z-score [9],composite z-score [10],composite z-score (Albumin (Bos taurus)),composite Z-score [11],composite z-score [12],composite z-score [13],composite z-score [14],composite z-score [15],composite z-score [16],composite z-score (Sam68 (KHDRBS1)),composite z-score [17],composite z-score [18]
[N-]=[N+]=Nc1ccccc1[C@@H]1OC(c2ccc(OCCCO)cc2)=N[C@]1(Cc1ccccc1)C(=O)N1CCCCC1,1.46,-2.57,0.0418,1.43,0.748,0.0484,0.337,1.37,1.57,1.25,0.712,0.254 (inactive),0.22,-0.108,0.415,1.94,1.36,1.29,-0.365,0.948
COC(=O)C/C=C/C[C@]1(O)C(=O)N(C)c2ccccc21,0.0938,0.027,0.704,-1.34,-0.895,-0.122,-0.243,-0.252,0.194,0.766,-0.475,-0.571 (inactive),0.212,-0.099,0.273,0.401,0.111,0.241,0.934,-0.556
CN1C(=O)C2C=CC(C(O)c3cccn3C)N(Nc3ccc([N+](=O)[O-])cc3[N+](=O)[O-])C2C1=O (stereo not given),0.0443,-0.0091,-0.135,1.08,0.212,0.0357,0.496,0.31,-0.0083,0.401,0.38,-0.398 (inactive),0.0681,0.476,0.848,0.856,0.376,-0.0879,-0.248,-0.0516
CN(C)C(=O)[C@]1(CCC(=O)OC(C)(C)C)N=C(c2ccc(OCCCO)cc2)O[C@@H]1c1ccccc1CN=[N+]=[N-],1.44,-2.19,-0.502,2.31,0.392,0.26,0.4,1.13,2.9,1.81,1.01,-0.579 (inactive),0.0749,-0.0037,0.673,3.17,1.15,1.34,-1.24,1.12
COCCOC(=O)N1C(=O)[C@@]2(c3cc(C#CC4(O)CCCCCC4)ccc31)[C@H](C(=O)Nc1nc3ccccc3s1)[C@H]1C(=O)O[C@H](c3ccccc3)[C@H](c3ccccc3)N1[C@@H]2c1ccc(O)cc1,1.37,-0.895,1,1.29,0.102,-0.18,-0.0849,-0.188,0.286,1.1,0.25,0.56 (inactive),0.188,-0.088,0.303,1.59,0.713,1.3,0.626,1.18
